We go through 19 molecules from PubChem BioAssay (Tox21).

The nature of assay [1]: qHTS assay to identify small molecule antagonists of the vitamin D receptor (VDR) signaling pathway - cell viability counter screen (AID 743225). Further: nearly all actives have a fitted effect of over 50% in size. Further: potency means the concentration at half of the fitted maximal effect. On viability change, negative = cytotoxic: on the % scale 0 is the no-effect control and ±100 the full control effect. In outline:
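Same-well multiplex: following 16 h treatment of HEK 293T cells carrying a UAS-driven beta-lactamase reporter with compound and agonist (3 nM final), and a 2 h FRET substrate step, CellTiter-Glo was added and luminescence read after 30 min.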

Assay [2] is described as follows: qHTS assay to identify small molecule agonists of the endoplasmic reticulum stress response signaling pathway (AID 1159516; active means well fitted activation curve with a large enough effect in the signal ratio in the repeat runs, not every such curve was filed as active; the % refers to the signal ratio; further: on the % scale 0 is the no-effect control and ±100 the full control effect). In outline:
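CellSensor ESRE-bla HeLa cells, carrying a beta-lactamase reporter driven by the ER stress response element, were plated overnight and exposed to compounds for 5 hr at 37 C. Reporter activity was read as FRET substrate fluorescence after 2 hr at room temperature.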

Assay [3] is described as follows: qHTS assay to identify small molecule antagonists of the retinoid-related orphan receptor gamma (ROR-gamma) signaling pathway - cell viability counter screen (AID 1159520). Further: nearly all actives have a fitted effect of over 50% in size. Further: potency means the concentration at half of the fitted maximal effect. On activity, negative = cytotoxicity: on the % scale 0 is the no-effect control and ±100 the full control effect. An outline of the steps: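 Tet-on ROR gamma CHO cells (1,000/well) were plated 4 hr, given compounds in DMSO for 2 hr at 37 C, then induced with 1 uM final doxycycline for 16 hr. Viability was read as ATP by CellTiter-Glo luminescence after 30 min.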
In general terms: qHTS replaces the single test concentration by a dilution series.

Assay [4] is described as follows: qHTS assay to identify small molecule agonists of the AP-1 signaling pathway - cell viability counter screen (AID 1159525; calls by dose curve; further: nearly all actives have a fitted effect of over 55% in size; further: potency means the concentration at half of the fitted maximal effect). In outline:
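ME-180 AP-1-bla, 2500 cells/well, Opti-MEM + 0.5% dialyzed FBS; overnight 37 °C; cpd 15-pt titration, 5 h 37 °C; CellTiter-Glo 30 min RT; luminescence read; normalised to TOAB and DMSO controls.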

Assay [5] in a line: qHTS assay to identify small molecule agonists of the AP-1 signaling pathway (AID 1159526; calls by dose curve; further: potency means the concentration at half of the fitted maximal effect).
For assay [6], the target named is Retinoic acid receptor RXR-alpha (Homo sapiens) (UniProt P19793). Briefly: qHTS assay to identify small molecule agonists of the RXR signaling pathway (AID 1159527; calls by dose curve; further: on the % scale 0 is the no-effect control and ±100 the full control effect; nearly all actives have a fitted effect of over 35% in size). In outline:
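Compounds in DMSO were added to RXR-alpha-UAS-bla HEK 293T cells kept in 2% charcoal-stripped serum, and incubated 16 hr at 37 C with 5% CO2. Reporter signal came from a 2 hr B/G FRET substrate step.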

Assay [7] is described as follows: qHTS assay to identify small molecule antagonists of the retinoid acid receptor (RAR) signaling pathway - cell viability counter screen (AID 1159551). Further: nearly all actives have a fitted effect of over 35% in size. Further: potency means the concentration at half of the fitted maximal effect. In outline: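 C3RL4 cells were seeded overnight at 37 C, then treated with compounds plus 1 uM (final) retinol for 6 h at 37 C. Viability was read as ATP by CellTiter-Glo luminescence after 30 min at room temperature.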

Assay [8] is described as follows: qHTS assay to identify small molecule antagonists of the retinoic acid receptor (RAR) signaling pathway (AID 1159552; further: nearly all actives have a fitted effect of over 50% in size; further: potency means the concentration at half of the fitted maximal effect). In outline: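 Antagonism of retinol-induced RARE reporter activity was measured in C3RL4 cells. Exposure to compounds and 1 uM final retinol lasted 6 hr at 37 C, with luminescence as endpoint.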
The nature of assay [9]: qHTS assay to identify small molecule agonists of the vitamin D receptor (VDR) signaling pathway - cell viability counter screen (AID 743224). Further: nearly all actives have a fitted effect of over 50% in size. Further: potency means the concentration at half of the fitted maximal effect. In outline:
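VDR-bla cells were preincubated 4 h at 37C/5% CO2, then exposed to compounds for 16 h. After the 2 h room-temperature bla FRET read, CellTiter-Glo was added to the same wells and luminescence read after 30 min.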

Assay [10] in a line: qHTS assay to identify small molecule agonists of the RXR signaling pathway - cell viability counter screen (AID 1159529). Further: nearly all actives have a fitted effect of over 50% in size. Further: potency means the concentration at half of the fitted maximal effect. In outline:
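Counter screen: CellTiter-Glo luminescence. Cells: RXR-alpha-UAS-bla HEK 293T. Medium: 2% charcoal-stripped FBS. Treatment: 16 h, 37 C. Reagent incubation: 30 min, RT.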

Assay [11] in a line: qHTS assay to identify small molecule agonists of the endoplasmic reticulum stress response signaling pathway - cell viability counter screen (AID 1159517; calls by dose curve; further: nearly all actives have a fitted effect of over 50% in size; further: potency means the concentration at half of the fitted maximal effect). In outline:
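Luminescence readout: CellTiter-Glo, 30 min RT, same wells as the ESRE-bla reporter read. HeLa ESRE-bla, 1,500 cells/well, o/n 37 C; cpd 5 hr 37 C/5% CO2.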

In assay [12] the target is Nuclear receptor ROR-gamma (Homo sapiens) (UniProt P51449). As to the kind of experiment: qHTS assay to identify small molecule antagonists of the retinoid-related orphan receptor gamma (ROR-gamma) signaling pathway (AID 1159521; further: nearly all actives have a fitted effect of over 50% in size; further: potency means the concentration at half of the fitted maximal effect). An outline of the steps: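 Inducible-expression reporter assay: doxycycline (1 uM final) switched on RORγ in CHO cells bearing a ROR response element-luciferase construct, with test compounds present from 2 h beforehand. Decreased luminescence after 16 h defined antagonist activity.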

Assay [13] can be described thus: qHTS assay to identify small molecule agonists of the retinoic acid receptor (RAR) signaling pathway (AID 1159553). Further: on the % scale 0 is the no-effect control and ±100 the full control effect. To be noted: C3RL4 RARE luciferase reporter, agonist, 6 h; activation: at 73.3 µM (top of the series) unless noted. In outline:
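C3RL4 cells carrying a RARE luciferase reporter were plated overnight at 37 C, then exposed to compounds in DMSO for 6 hr at 37 C and 5% CO2. Luminescence was read 30 min after luciferase reagent addition at room temperature.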

Where “and” joins values, the source holds several entries; their conditions need not be identical. Equal entries are not always repeated. Inconclusive results are not listed. More than one record can exist for a structure, and the calls need not agree. Calls of active or inactive are those of the source. Unless noted, the call rests on the fitted dose curve; in most records, active means well fitted curve in the direction sought with a large enough effect in the repeat runs; inconclusive means weak or mixed curves; inactive means no such curve, though single readings can be large; an effect the other way counts as inactive or inconclusive.

Chain of Retinoic acid receptor RXR-alpha (Homo sapiens) (P19793 whole entry, looked up): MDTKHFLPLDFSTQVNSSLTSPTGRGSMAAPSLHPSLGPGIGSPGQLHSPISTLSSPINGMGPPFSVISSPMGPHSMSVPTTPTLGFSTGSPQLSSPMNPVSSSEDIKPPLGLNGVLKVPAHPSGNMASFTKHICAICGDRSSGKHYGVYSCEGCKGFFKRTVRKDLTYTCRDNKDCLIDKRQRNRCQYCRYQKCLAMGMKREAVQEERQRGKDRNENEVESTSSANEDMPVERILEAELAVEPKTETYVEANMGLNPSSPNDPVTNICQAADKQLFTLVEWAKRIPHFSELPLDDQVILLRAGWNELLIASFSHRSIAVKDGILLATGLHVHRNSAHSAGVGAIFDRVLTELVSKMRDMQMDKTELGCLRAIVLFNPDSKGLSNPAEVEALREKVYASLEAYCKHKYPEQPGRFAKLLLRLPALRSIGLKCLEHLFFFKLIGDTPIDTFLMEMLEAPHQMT

On to `CCCCCCCC`, for which the Potency result in assay [1], in [2], in assay [3], in assay [4], in [5] and in [6] was “inactive” each time. Further, the Potency result in assay [7] and in [8] was “inactive” in each case.

On to `C/C=C/C=C/COC(=O)C(C)C`, for which the Potency entry in assay [9], in assay [1], in assay [2], in assay [4], in [5] and in [10] was “inactive” each time. Besides, in [8], the Potency is 27.3 µM (active).

`NC[C@H]1O[C@H](O[C@H]2[C@H](O[C@@H]3O[C@H](CO)[C@@H](O)[C@H]3O)C(O)[C@H](N)C[C@@H]2N)[C@H](N)[C@@H](O)[C@@H]1O` (some centres not stated): the activity change, negative = cytotoxicity in assay [9] is -1.26% [at 13.2 µM] (inactive); in assay [11] it was -1.85% [at 6.95 µM] (inactive); in assay [10], 3% [at 6.97 µM] (inactive); in assay [7] it was -0.449% [at 8.39 µM] (inactive). Moreover, the viability change, negative = cytotoxic was -0.622% [at 6.95 µM] (inactive) in [1] and 9.44% [at 6.97 µM] (inactive) in assay [4]. In addition, the activity, negative = cytotoxicity in assay [3] was 4.86% [at 8.39 µM] (inactive). The activity change, negative = inhibition in [12] is 9.94% [at 8.39 µM] (inactive). Also, the activation in assay [5] is -3.58% [at 6.97 µM] (inactive); in [6], 5.85% [at 6.98 µM] (inactive); in assay [13], -3.22% [at 8.36 µM] (inactive). For the same molecule, the activity, negative = inhibition in assay [8] was -17.9% [at 8.39 µM] (inactive).

Consider `CC1(C)CC(O)CC(C)(C)N1`, for which the Potency result in assay [9], in assay [1], in assay [2], in assay [3], in [12] and in [4] was “inactive” in each case. The Potency entry in assay [5], in assay [6], in [10], in assay [7], in assay [8] and in [13] was “inactive” in each case.

For `CC(C)(C)c1csc(-c2cc3cc(OCc4ccccc4CC(=O)O)ccc3o2)n1`, the Potency result in assay [2], in assay [8] and in assay [13] was “inactive” each time.

On to `Cc1cc(C(C#N)c2ccc(Cl)cc2)c(Cl)cc1NC(=O)c1cc(I)cc(I)c1O` (configuration not stated), for which the Potency entry in [9], in assay [1], in [2], in [11], in assay [4] and in [7] was “inactive” each time. For the same molecule, the Potency in assay [12] is 29.8 µM (active).

As for `c1ccsc1`, the Potency result in assay [9], in [1], in assay [2], in assay [3], in [12] and in [4] was “inactive” in each case. The Potency entry in [5], in assay [10] and in assay [7] was “inactive” each time.

Consider `OC1CCCc2ccccc21` (configuration not stated), for which the Potency entry in assay [9], in assay [1], in assay [2], in assay [3], in assay [12] and in assay [4] was “inactive” throughout. Further, the Potency result in assay [5] and in assay [7] was “inactive” each time.

Take `Cc1cc(-n2nc3ccc(Cl)cc3n2)c(O)c(C(C)(C)C)c1`: the Potency result in assay [9], in assay [3], in assay [12], in assay [4], in [5] and in assay [6] was “inactive” each time. In addition, the Potency entry in assay [10], in [7], in [8] and in assay [13] was “inactive” each time.

As to `O=C(O)CN(CCN(CC(=O)O)CC(=O)O)CC(=O)O`, the activity change, negative = cytotoxicity in assay [9] is -2.08% [at 2.7 µM] (inactive); in [10], -6.94% [at 2.72 µM] (inactive); in assay [7], 1.05% [at 3.27 µM] (inactive). In addition, the figures for the activation in assay [2] and in assay [6] were -1.14% [at 3.11 µM] (inactive) and -6.85% [at 2.71 µM] (inactive), respectively. Moreover, in [3], the activity, negative = cytotoxicity was -1.43% [at 3.27 µM] (inactive). The viability change, negative = cytotoxic in [4] was -2.04% [at 2.72 µM] (inactive).

For the molecule `CN(C)Cc1cc(C(C)(C)C)c(O)c(C(C)(C)C)c1`, the Potency result in assay [2], in [3], in assay [12], in [4], in assay [5] and in [7] was “inactive” in each case. The Potency entry in assay [8] and in assay [13] was “inactive” throughout.

For the molecule `CCCC(=O)OCOC(=O)C1=C(C)NC(C)=C(C(=O)OC)C1c1cccc(Cl)c1Cl` (configuration not stated), the Potency result in assay [9], in [1], in assay [2], in assay [3], in [12] and in [4] was “inactive” throughout. The Potency result in [5], in assay [10] and in assay [7] was “inactive” each time.

In the case of `CC(C)Cn1cnc2c(N)nc3ccccc3c21`, the Potency entry in [9], in assay [2] and in assay [13] was “inactive” in each case. Also, the activity, negative = cytotoxicity in [3] is -2.84% [at 19 µM] (inactive). In addition, the viability change, negative = cytotoxic in assay [4] is 9.4% [at 15.8 µM] (inactive). Also, in assay [6], the activation is 13.7% [at 15.8 µM] (inactive). Further, the activity change, negative = cytotoxicity in [10] was 1.15% [at 15.8 µM] (inactive); in [7], -0.222% [at 19 µM] (inactive). Further, the activity, negative = inhibition in assay [8] was 2.71% [at 19 µM] (inactive).

As to `O=c1[nH]c2ccccc2n1CCCN1CCN(C(c2ccccc2)c2ccccc2)CC1`, the Potency entry in assay [1], in assay [2], in assay [4], in [5] and in [7] was “inactive” each time.

On to `S=c1nccc[nH]1`, for which the Potency result in assay [9], in [1], in assay [2], in [3], in [4] and in [6] was “inactive” throughout. Further, the Potency entry in assay [10] and in assay [7] was “inactive” in each case. Besides, the Potency in assay [5] is 49.1 µM (active).

For `C=C(CC)C(=O)c1ccc(OCC(=O)O)c(Cl)c1Cl`, the Potency entry in assay [9], in assay [1], in assay [2], in [3], in [4] and in [7] was “inactive” throughout. In addition, the Potency in [12] is 54.1 µM (active); in assay [8], 48.2 µM (active).

For the molecule `COc1ccc2cc1Oc1ccc(cc1)C[C@H]1c3c(cc4c(c3Oc3cc5c(cc3OC)CCN(C)[C@@H]5C2)OCO4)CCN1C`, the Potency entry in [2], in assay [11], in assay [4] and in [13] was “inactive” each time. Further, the Potency was 23.9 µM (active) in [10] and 4.22 µM (active) in [8].

As for `CCCCCCCCCCCCCC[N+](C)(C)C`, the Potency in [9] is 26.6 µM (active) and 19.5 µM (active); in assay [1], 26.6 µM (active) and 6.16 µM (active) and 23.9 µM (active); in [11], 37.6 µM (active) and 34.6 µM (active) and 23.9 µM (active); in [3] it was 61.1 µM (active); in [4], 42.2 µM (active) and 48.9 µM (active) and inactive; in assay [10], 10.6 µM (active) and 15.5 µM (active) and 21.3 µM (active). Further, the Potency in assay [7] is 61.1 µM (active) and inactive. Also, the Potency result in assay [13] is “inactive”.

Regarding `C1CCC(SSC2CCCCC2)CC1`, the Potency entry in assay [9], in [1], in [11], in [3], in assay [12] and in assay [4] was “inactive” each time. The Potency result in assay [5], in [6], in [10], in assay [7], in assay [8] and in assay [13] was “inactive” each time.
